From the OligoGym collection

Molecular target: PLEKHA8
Assay: pooled miR-30 sensor sort-seq; sequence = guide strand
Conditions: shRNA
Further: reference of the scale not given here.

| Sequence | sensor-assay potency score (higher = more potent) |
| --- | --- |
| TTTCCAACAAGATCCATCTTAA | -0.407 |
| AATATTTCCAACAAGATCCATC | -1.17 |
| TAATAGGACAATATTCCCCCAC | -0.473 |
| TTCACAAGTGCTCAACTCCATT | -1.47 |
| ATTTCCAACAAGATCCATCTTA | 0.673 |
| TTCAGCAAACTCTTTCTCCTTC | 0.589 |
| TAGGGCTGTCTGGATATCCTTC | -0.391 |
| TAATATTTCCAACAAGATCCAT | -0.589 |
| TATCTACAGAATGAACTTGAAT | -1.22 |
| TTCCATTCCATCTTCCTTCCTT | 0.675 |
| ATTATCTACAGAATGAACTTGA | 1.24 |
| TTGAATTTCACAGACTGCCATT | -0.888 |

Molecular target: PLEKHB1
Assay: as above
Conditions: shRNA

| Sequence | sensor-assay potency score (higher = more potent) |
| --- | --- |
| TTGAAGTGGATGAGCACACGGT | -0.311 |
| TAGGGCATCATCCTTGGTCTCC | -0.411 |
| TTCCCGTAGGTTCACAGTCAGC | -1.99 |
| TGAAGTGGATGAGCACACGGTC | -1.12 |
| TATGTCACGGACATTGAAGTGG | -0.329 |
| TCATCCTTGGTCTCCGCACAGA | -1.23 |
| TCTGTCTCCACAGCCAGCCGCC | -1.23 |
| TCGTAGTAGTCTTGGTACGGGC | -1.27 |
| TCTCATCGTGGTAGTATCCCAG | -0.247 |
| TAGTAGCTGCGGACATACGTGG | -1.12 |
| TAGGGCGGTCCGTAGTAGCTGC | -0.166 |
| TAGTAGTCTTGGTACGGGCTGT | -0.059 |

Molecular target: PLEKHJ1
Assay: as above
Conditions: shRNA

| Sequence | sensor-assay potency score (higher = more potent) |
| --- | --- |
| TTCGTTCCTGTAGAAGATGAGG | -0.827 |
| TATGCCGAACTGTTCCAGGGGG | -0.541 |
| TGTACATTCATTCAGCACGGGG | -1.25 |
| ATGAACTCGTAGCTGGCCCGAC | -0.947 |
| TTTGAACAGAACAAGCACCCTG | 0.823 |
| TTCCTGTAGAAGATGAGGCTTC | 0.247 |
| TAGAAGATGAGGCTTCTCCGCA | -0.0375 |
| TTATTTGAACAGAACAAGCACC | -0.886 |
| TCAGGGTCCTCAATGAAGCTGA | -0.114 |
| TTTATTTGAACAGAACAAGCAC | 0.502 |
| TTGAACAGAACAAGCACCCTGG | 0.692 |
| TGACACTGCTCCTCGCTGCTGC | -0.0748 |

Molecular target: PLEKHN1
Assay: as above
Conditions: shRNA

| Sequence | sensor-assay potency score (higher = more potent) |
| --- | --- |
| TAGCAGTCGCTGACATCCTGGC | -0.66 |
| TTCTTGGAGAGCAAGTAGGGGC | -0.773 |
| TAGCTGGCGCACACCACGCGGA | -1.23 |
| TTTCTGGAGAAGGAGGCCCGGA | -1.45 |
